Only some compounds are listed: those with a hit (about 19% of all), similar ones and a draw of the others.
HT1080-NT tox – kills 2HG-producing HT-1080-NT fibrosarcoma cells; HT-1080-NT fibrosarcoma viability, CellTiter-Glo ATP luminescence, 48 h; actives 1.6% (n = 360,000); AID 686970; Potency, µM (series often up to 46.1 µM), for inactives: at the top dose activity, negative = less viability, usual class: cytotoxic;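 further: NT is the 2HG producing partner of a matched IDH1 knockdown line; 0% = DMSO-treated cells and -100% = media-only wells without cells; nearly all actives have a fitted effect of over 55% in size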
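Read-out is CellTiter-Glo luminescence after 10 minutes at room temperature, following 48 hours' compound treatment of HT-1080-NT cells (750 cells/well, RPMI, 5% FBS, 37 degrees C).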
DT40 TDP1 CPT – DT40-hTDP1 cell growth loss with CPT | chicken DT40 Tdp1-/-;hTDP1 cells + 20 nM CPT, ATP luminescence, 48 h | Potency, µM (highest dose often 46.2 µM), without a hit: at the highest dose activity change, negative = growth inhibition, usual class: inhibitors | actives 12% (n = 420,000) | AID 686979; further: nearly all actives have a fitted effect of over 55% in size
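Cell growth measured by CellTiter-Glo luminescence after a minimum 48 h, 37 C compound exposure with 20 nM CPT in Tdp1-knockout DT40 cells stably expressing hTDP1, seeded 400/well; qHTS titration format.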
KB-V1 cytotox – kills drug-selected multidrug resistant KB-V1 cells; KB-V1 MDR cells viability, CellTiter-Glo, 72 h; Potency, µM (doses to about 46.1 µM), usual class: cytotoxic; actives 3.4% (n = 400,000); AID 1347076; further: nearly all actives have a fitted effect of over 60% in size
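Cytotoxicity toward P-gp-expressing KB-V1 cells was determined as loss of CellTiter-Glo luminescence after 72 h at 37 degrees C. Compounds were tested in quantitative HTS format across a concentration range, with curves fitted to normalized data.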
TDP1 cell noCPT – qHTS for Inhibitors of human tyrosyl-DNA phosphodiesterase 1 (TDP1): qHTS in cells in absence of CPT | Potency, µM (titrated, usually from 46.2 µM), inactives show top-dose activity change, negative = growth inhibition, usual class: inhibitors | actives 15% (n = 420,000) | AID 686978, 2013 | DT40 Tdp1-/- hTDP1 cells, no CPT, ATP luminescence, 48 h; further: nearly all actives have a fitted effect of over 55% in size
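No-CPT arm: Tdp1-/-;hTDP1 DT40 cells (400/well) plus compounds, incubated ≥48 hr at 37 °C. Readout CellTiter-Glo luminescence.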
HT1080 IDH1KD tx – toxicity to HT-1080 IDH1 knockdown cells (counter line). Potency, µM (highest dose often 46.1 µM), without a hit: at the highest dose activity, negative = toxicity, most hits filed as cytotoxic. actives 2% (n = 360,000). HT-1080 IDH1 knockdown viability, ATP luminescence, 48 h;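 further: 0% = DMSO wells and -100% = cell-free medium wells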
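In this qHTS, HT-1080 cells depleted of IDH1 are exposed for 48 h at 37 °C to compound titrations. Toxicity is scored from CellTiter-Glo luminescence, with DMSO as full viability and medium alone as none.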
KB-3-1 cytotox – KB-3-1 parental cell cytotoxicity; KB-3-1 viability, CellTiter-Glo ATP luminescence, 72 h; Potency, µM (doses to about 46.1 µM), usual class: cytotoxic; actives 1.4% (n = 400,000); further: nearly all actives have a fitted effect of over 60% in size
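Screening of KB-3-1 cells (DMEM, 10% FBS, phenol-red free) ran from lowest to highest compound concentration; after 72 h at 37 °C viability was read luminescently and curves fitted.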
The depositor's hits bear a star; i = inactive; ? = inconclusive; nt = not tested or not shown; [ ] = dose if it differs, or a comment. The call rests on the fitted dose curve; in most records, active means well fitted curve in the direction sought with a large enough effect; inconclusive means small, poorly fitted or top-dose-only effect, or another doubt; inactive means no such curve, though single readings can be large; an effect the other way counts as inactive or inconclusive. Unless noted, on the % scale 0 is the no-effect control and ±100 the full control effect; potency means the concentration at half of the fitted maximal effect.

SMILES | HT1080-NT tox | DT40 TDP1 CPT | KB-V1 cytotox | TDP1 cell noCPT | HT1080 IDH1KD tx | KB-3-1 cytotox
CCOC(=O)CN1N=C(c2ccc(C)cc2)CCC1=O | 1.0% | 22.3% | i | -8.2% | 11.3% | i
CCOC(=O)c1c(C)[nH]c(C)c1S(=O)(=O)NCC(=O)Nc1ccc(C)c(N(C)C)c1 | nt | -23.2% | ? | -19.1% | nt | i
COc1cc(=O)n2c(c1C(=O)N(C)Cc1nonc1C)CCN(Cc1ccccc1F)CC2 | nt | 2.5%[9.04 µM] | nt | -22.9% | nt | nt
Cc1ccc2nc3[nH]c(=O)[nH]c(=O)c3c(N)c2c1 | 0.1% | ? | ? | 8.2µM* | -5.5% | ?
COc1cccc(NC(=O)c2ccc(CN3CCN(c4ccccc4)CC3)cc2)c1 | -24.0% | ? | ? | 18.4µM* | ? | 8.91µM*
O=S(=O)(Nc1ccc2ccccc2n1)c1ccc2c(c1)CCO2 | 6.2% | -27.7% | i | ? | 0.5% | i
COc1ccc(NC(=O)C2CC(c3cc(OC)c(OC)c(OC)c3)=NO2)cc1OC (configuration not stated) | 3.6% | ? | 13µM* | ? | -14.1% | i
O=C(CNC1=NCCC1)c1ccc2c(c1)OCCO2 | 5.1% | ? | ? | 18.4µM* | 14.3% | i
N#CCc1nc2c3c4c(sc3ncn2n1)CCCC4 | 3.3% | -3.6% | ? | -21.3% | 3.0% | 2.31µM*
COc1ccc(OCCN(C)C(=O)c2cccc(S(=O)(=O)N(C)c3ccccc3)c2)cc1 | 0.0% | 11.6µM* | nt | 18.4µM* | -10.8% | nt
CCc1cccc(NC(=O)Cn2c(=O)n(CCCCCC(=O)NCc3ccc(F)cc3)c(=O)c3sccc32)c1 | nt | ? | i | ? | nt | i
CCOc1ccc(Nc2ccc([N+](=O)[O-])c3nonc23)cc1 | -27.4% | ? | i | 23.1µM* | -25.6% | i
COc1ccc([C@H]2C[C@@H](O)[C@H](n3cc(-c4ccc(F)cc4)nn3)CN2CC2CCCCC2)cc1 | 1.5% | ? | i | 6.51µM* | -0.7% | i
CC1(C)CC(=O)c2cc(-c3nc(-c4ccc(Cl)cc4)cs3)c(=O)n(-c3ccc(F)cc3)c2C1 | nt | ? | i | ? | nt | i
CCNc1oc(-c2cccc3ccccc23)nc1C#N | ? | -8.3% | i | -0.3% | ? | i
O=C(NC1CCCCCCC1)c1cc(-c2ccccn2)nc2ccccc12 | 15.4% | ? | i | 18.4µM* | 23.0% | i
COC(=O)c1c(CCl)noc1C(=O)NCC1CCCO1 (configuration not stated) | -17.9% | ? | i | -74.0% | 23.1µM* | i
CC(C)c1ccc(NC(=O)C2Cc3c(-c4cccc(C(N)=O)c4)ccnc3O2)cc1 (configuration not stated) | -20.8% | 16.4µM* | i | ? | 0.0% | i
COc1cc(OC)cc(-c2c(C#Cc3ccsc3)c3cc(-c4ccc(CN5CCOCC5)cc4)ccc3n2C)c1 | -1.3% | -28.1% | i | ? | -5.1% | i
CN(C)c1ccc(C=Nc2ccccc2)cc1 | 6.1% | 24.8% | i | -6.4% | -2.0% | i
CN(C)CCN(C(=O)c1cccs1)c1nc2cc3c(cc2s1)OCCO3 | -7.1% | ? | i | 23.1µM* | -0.1% | i
COc1ccc(/C=C2\CCCC3C2=NN(C(=O)CSc2ncn[nH]2)C3c2ccc(OC)cc2)cc1 (configuration not stated) | ? | 18.4µM* | i | 23.1µM* | ? | i
CC(C)c1ccc(NC(=O)CSc2ncnc3c2sc2ccccc23)cc1 | nt | ? | i | ? | nt | i
CCOC(=O)C1(C)CCCN(C(=O)Cc2ccc3ccccc3c2)C1 (configuration not stated) | -7.7% | 29.1µM* | i | 9.2µM* | -15.7% | i
Cc1ccc(-n2c(SCc3ccc(C#N)cc3)nnc2-c2ccccn2)cc1 | 7.9% | -17.0% | i | -20.5% | 3.6% | i
SMILES | HT1080-NT tox | DT40 TDP1 CPT | KB-V1 cytotox | TDP1 cell noCPT | HT1080 IDH1KD tx | KB-3-1 cytotox
COc1cccc(NS(=O)(=O)c2ccc3c(c2)C2C=CCC2C(c2ccc(C(=O)O)cc2)N3)c1 (configuration not stated) | 6.2% | -9.0% | i | -11.0% | 4.9% | i
COC(=O)c1ccc(COc2cccn3c(N(C)C(=O)CCC4CCCC4)c(C)nc23)cc1 | ? | 18.4µM* | i | 20.6µM* | ? | i
CN(C)CCN1C(=O)c2ccccc2N(C)c2ccccc21 | nt | -24.4% | nt | ? | nt | nt
CCOc1ccc(Cl)cc1-c1cc(C(=O)NCc2ccccc2OC)[nH]n1 | -10.0% | ? | i | 18.4µM* | -3.8% | i
COc1cccc(CNc2nc3cc(-c4ccccc4CO)sc3c(=O)n2C)c1 | 29.1µM* | 18.4µM* | i | ? | ? | ?
O=c1c(-c2cccc(Cl)c2)nc2cncnc2n1C1CC1 | nt | 3.6% | nt | 2.1% | nt | nt
CCOC(=O)c1ccc(NC(=O)CC2C(=O)N(c3cccc(OC)c3)C(=O)N2Cc2ccc(OC)cc2)cc1 (configuration not stated) | nt | 20.6µM* | i | ? | nt | i
O=C(COc1ccccc1F)Nc1cc(S(=O)(=O)N2CCOCC2)ccc1N1CCOCC1 | 10.2% | -11.8% | i | -23.8% | 4.4% | i
CCc1noc2nc(C)n(CC(=O)O)c(=O)c12 | nt | 9.5% | i | -1.0% | nt | i
CNc1cncc(-c2cccc(C(=O)NCCN(C)C)c2)n1 | ? | 0.8% | i | -1.1% | 7.7% | i
Cc1cccc(C)c1NC(=O)C(c1ccccc1)N1CCN(c2ccc(F)cc2)CC1 (configuration not stated) | 4.9% | ? | i | -22.6% | 4.6% | i
O=C(N/N=C/c1c(F)cccc1Cl)c1ccc(Cn2cc(Br)cn2)o1 | -13.2% | -9.2% | i | -8.4% | -6.9% | i
Cn1c(=NC(=O)C2=NNC(=O)CC2)sc2ccccc21 | 21.9% | 0.2% | 1.46µM* | -8.9% | 27.8% | 3.26µM*
